The list is not random: actives were taken first. Their share in the collection is about 1.4%.
AID504770 – E. coli YBA685 growth inhibition, screen for V. cholerae RctB inhibitors; z-score (test concentration not listed); E. coli YBA685 rctB-dependent plasmid, OD600 growth, 3 h; active compounds read low; 130,000 compounds, 0.27% hits; in the data active means z-score below about -2, passing the limit was not always enough
Polio RdRp inh – inhibitors of poliovirus RNA polymerase binding and polymerization | 150,000 compounds, 0.66% hits | poliovirus polymerase elongation, fluorescence polarization; active compounds read low | AID 588519 | % elongation, % (compound at 16.7 µg/mL) | P03300; in the data active means % elongation below about 90%
Mtb MbtI inh – blocks the Mycobacterium tuberculosis siderophore enzyme MbtI. purified MbtI enzyme, fluorescence intensity read-out. P9WFX0. inhibition, % (no concentration beside the values). AID 493033. 100,000 compounds, 0.89% hits; in the data active means inhibition mostly above about 56%, no sharp cut-off; inactive means mostly below about 77%
Target sequence (P9WFX0 whole entry, looked up): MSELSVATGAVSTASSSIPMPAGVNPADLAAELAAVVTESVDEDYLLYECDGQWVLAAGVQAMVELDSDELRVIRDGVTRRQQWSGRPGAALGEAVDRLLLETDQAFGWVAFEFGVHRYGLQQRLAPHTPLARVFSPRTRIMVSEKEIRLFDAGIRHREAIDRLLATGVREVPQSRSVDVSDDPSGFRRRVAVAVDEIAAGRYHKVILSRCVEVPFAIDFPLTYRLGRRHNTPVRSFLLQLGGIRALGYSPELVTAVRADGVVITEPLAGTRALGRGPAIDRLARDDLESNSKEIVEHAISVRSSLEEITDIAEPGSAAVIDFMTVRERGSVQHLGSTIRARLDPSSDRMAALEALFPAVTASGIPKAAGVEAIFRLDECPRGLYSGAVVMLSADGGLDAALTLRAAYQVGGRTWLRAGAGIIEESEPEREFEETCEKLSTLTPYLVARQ
Mtb MenB inh – blocks the Mycobacterium tuberculosis MenB enzyme. AID 540299. 100,000 compounds, 0.43% hits. MenB enzyme assay, absorbance read-out. inhibition, % (no concentration beside the values); in the data active means inhibition above about 21%, passing the limit was not always enough
Of the large screens only hits and unclear results are named; the others gave an inactive call.

COc1ccc(N2C(=O)C=CC2=O)cc1OC	Mtb MbtI inh 94.2 (no result: Mtb MenB inh)
O=CNc1ccc(OC(=O)c2cncc(Br)c2)cc1	Polio RdRp inh 78
O=C1C2SCCN2C(=S)N1c1cccc(C(F)(F)F)c1 (stereo not drawn)	Mtb MbtI inh 70
O=C(c1ccco1)N1CCN(C(=O)c2ccco2)CC1	none
Cc1cc(C)c(NC(=O)c2oc3c(c2C)-c2[nH]ncc2CC3)c(C)c1	none (no result: AID504770, Mtb MbtI inh, Mtb MenB inh)
Cc1nc2c(c(C)c1CCC(=O)NC(C)C)c(=O)n(C)c(=O)n2C	none
O=C(NCc1cccnc1)C1CC(c2ccccc2F)=NO1 (stereo not drawn)	none
COC(=O)/C=C/S(=O)(=O)c1ccc(Br)cc1	AID504770 -2.75, Mtb MbtI inh 100.3
O=C(Oc1c(Cl)cc(Cl)c2cccnc12)c1ccco1	AID504770 -3.35
COc1cccc(C2CC(=O)N3CN(C4CCCCC4)CSC3=C2C#N)c1 (stereo not drawn)	Polio RdRp inh 77 (no result: AID504770, Mtb MbtI inh, Mtb MenB inh)
CCc1ccc(S(=O)(=O)/N=C2\C=CC(=O)c3ccccc32)cc1	Polio RdRp inh 74.0
CCc1cccc(NC(=O)/C=C/c2ccco2)c1	Mtb MbtI inh 77.6
O=C(Oc1ccc(O)cc1)C12CC3CC(CC(C3)C1)C2	Mtb MbtI inh 97
Cc1ccc(C(=O)N/C(=C/c2ccccc2)C(=O)NCc2ccco2)cc1	Mtb MenB inh 46
CCOC(=O)Cc1csc(NC(=O)CSc2nc(=O)cc(N)n2-c2cccc(C)c2)n1	none
Cc1nc(-c2c[nH]c3ccccc23)c(C)s1	Polio RdRp inh 73.0 (no result: Mtb MbtI inh)
O=C1OC2(O)c3ccccc3C(=O)N2c2ccccc21 (stereo not drawn)	none
CC(=O)Nc1ccc(OCC(O)Cn2ccnc2)cc1 (stereo not drawn)	Mtb MenB inh 31
Cc1cccc(N2CCCn3c2nc2c3c(=O)n(C)c(=O)n2C)c1	none
COc1ccccc1-c1nnc(NC(=O)CCSc2ccccc2)o1	none (no result: Polio RdRp inh, Mtb MbtI inh, Mtb MenB inh)
COC(=O)c1c(NC(=S)NCc2ccco2)sc2c1CCC2	Mtb MbtI inh 61
CCOC(=O)C1=C(N)N(c2ccc(OC)cc2)C(=O)C1	none
CCCCS(=O)(=O)Nc1nccs1	none
CCN1C(=O)/C(=C\c2ccc(-c3ccc(Cl)c(C(=O)O)c3)o2)SC1=S	Mtb MbtI inh 67
O=C(NCC[n+]1ccc2ccccc2c1)c1ccccc1	none (no result: Mtb MbtI inh)
FC(F)(F)c1ccnc(N2CCN(Cc3c[nH]c4ccccc34)CC2)c1	none (no result: Polio RdRp inh, Mtb MbtI inh, Mtb MenB inh)
COc1ccc(-c2n[nH]c(=S)n2/N=C/c2c(C)nn(-c3ccccc3)c2C)cc1OC	none
O=C1NC(=O)C2C3C=CC(O3)C12 (stereo not drawn)	AID504770 -3.5
CCCCN1C(=O)/C(=C2/Sc3ccc(OC)cc3N2C)SC1=S	none
O=C1C=C2N(c3ccccc3)CCOC2(O)c2ccccc21 (stereo not drawn)	Polio RdRp inh 37.0 (no result: Mtb MbtI inh)
Cc1ccc(C(=S)N2CCOCC2)cc1	Mtb MbtI inh 97
CC1=CC(=O)C(N(C)C2CCS(=O)(=O)C2)=CC1=O (stereo not drawn)	Mtb MbtI inh 100
Cc1noc2nc(-c3ccc(Cl)cc3)cc(C(=O)O)c12	none
CCOC(=O)c1c(-c2ccccc2)oc2ccc(NS(=O)(=O)c3ccc(CC)cc3)cc12	none
C=CCN1C(=O)NC(=O)/C(=C/c2ccco2)C1=O	Mtb MbtI inh 98.5
COC(=O)C1=NOC2C(=O)N(c3ccccc3)C(=O)C12 (stereo not drawn)	none (no result: Polio RdRp inh, Mtb MenB inh)
O=C(Cc1n[nH]c(=O)c2ccccc12)NCc1ccccc1	none
Cc1ccccc1N=Cc1sc2ccccc2c1O	none
CCc1ccc(-n2c(=S)sc3c(=O)n(-c4ccccc4)c(SCC#N)nc32)cc1	none
Cc1cccc(C(=O)OCC(=O)Nc2ccc3c(c2)OCCO3)c1C	none
N#Cc1c(N)cc(N)[nH]c1=S	Mtb MbtI inh 96.8
CCOC(=O)N1CCc2[nH]c3ccccc3c2C1	none (no result: Mtb MbtI inh)
N#Cc1ccc(C(=O)N2CCCSC2=NCCc2ccccc2)cc1	none
CCOC(=O)c1nn(-c2ccc(OC)cc2)c(C(=O)OCC)c1NC(=O)c1c(Br)cnn1C	none
O=C(O)c1c(CN2CCN(c3ccccc3)CC2)c(O)c2ccccc2c1O	Polio RdRp inh 86
CCn1c2ccccc2c2cc(NC(=O)C(C)OC(=O)c3cccn3C)ccc21 (stereo not drawn)	Polio RdRp inh 20
Oc1c(Cl)cc(Cl)c2cccnc12	none
Cc1ccc(N2C(=O)N(c3ccccc3)C(=N)C2=S)cc1Cl	Polio RdRp inh 68.0
Nc1ncc(N=Nc2cc(C(=O)O)cc(C(=O)O)c2)s1	Polio RdRp inh 82.0
CCC(C)N1CCN(C2CCCCC2)CC1 (stereo not drawn)	Mtb MenB inh 44.3
Cc1ccc(C(=O)Nc2ccc3oc(-c4cccnc4)nc3c2)cc1	none
N#CCSc1nsc(SCC#N)c1C#N	none (no result: Polio RdRp inh, Mtb MbtI inh, Mtb MenB inh)
O=C(NC(=S)c1ccccc1)C1CC1	Mtb MbtI inh 74

Source: PubChem
